A number with no mark means an inactive call. Records with an inconclusive call do not appear. Where a call stands in place of a potency, no number is given. Active and inactive are the calls of the source. Unless noted, calls follow the shape of the full dose curve.
What was measured:
[1] = Nuclear factor erythroid 2-related factor 2/antioxidant responsive element (Nrf2/ARE) small molecule agonists: qHTS cell viability counter screen in human keratinocytes (AID 1919968; active = well fitted cell-killing curve with a large enough effect in the repeat runs; also: nearly all actives have a fitted effect of over 55% in size)
How it was run: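 Cells of the KeratinoSens line were plated at 1,500 per well and left for 5 h before compound transfer from DMSO stocks. After a 23 h incubation (37 C, 5% CO2), CellTiter-Fluor was added. Signal was taken as fluorescence intensity 1 h later.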

[2] = Nuclear factor erythroid 2-related factor 2/antioxidant responsive element (Nrf2/ARE) small molecule agonists: luciferase reporter gene qHTS assay in human keratinocytes (AID 1919969); also: nearly all actives have a fitted effect of over 35% in size; also: potency is read from the fitted curve at half-maximal effect
[3] = target: Gonadotropin-releasing hormone receptor (Homo sapiens) (UniProt P30968); assay: Human gonadotropin-releasing hormone receptor (GnRHR) small molecule agonists, calcium flux assay in GnRHR-HEK293 cells (AID 1920063); also: nearly all actives have a fitted effect of over 35% in size
How it was run: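 Compounds dissolved in DMSO are pin-transferred onto dye-loaded GnRHR-HEK293 cells, which were seeded 18 h before at 37 C/5% CO2. Calcium signal is read as fluorescence intensity at 1 s intervals for 3 min.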

[4] = G protein-coupled receptor (GPCR) small molecule agonists, calcium flux assay: HEK293 wild type cell line counter screen (AID 1920065)
How it was run: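 Tox21 10K compounds, 15 concentrations each in triplicate, pin-transferred in DMSO onto dye-loaded cells; kinetic read at 480/540 nm for 3 min, 1 s intervals.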

[5] = p53 small molecule agonists, cell-based qHTS assay with human liver microsomes (AID 1963577)
How it was run: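 Compounds act here after metabolic activation: human liver microsomes and NADPH, both at 0.5 mg/mL final, were co-added to p53RE-bla cells. Incubation ran 16 h at 37 C, followed by LiveBLAzer detection.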

[6] = p53 small molecule agonists, cell-based qHTS assay with rat liver microsomes (AID 1963578)
How it was run: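 Read-out is beta-lactamase reporter fluorescence (LiveBLAzer, 2 h, room temperature, dark) in p53RE-bla cells treated 16 h at 37 C with compound, rat liver microsomes and NADPH, both 0.5 mg/mL final.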

[7] = p53 small molecule agonists, cell-based qHTS assay with human liver microsomes: qHTS cell viability counter screen (AID 1963579); also: nearly all actives have a fitted effect of over 45% in size; also: potency is read from the fitted curve at half-maximal effect
How it was run: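 Cells carrying the p53 response-element beta-lactamase reporter are treated for 16 h at 37 C with test compounds in the presence of human liver microsomes and NADPH (both 0.5 mg/mL final); ATP-based CellTiter-Glo luminescence then reports viability.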

[8] = p53 small molecule agonists, cell-based qHTS assay with rat liver microsomes: qHTS cell viability counter screen (AID 1963580); also: nearly all actives have a fitted effect of over 45% in size
How it was run: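 Cytotoxicity counter screen: intracellular ATP measured by CellTiter-Glo luminescence in the same wells as the beta-lactamase reporter read, on HCT-116 p53RE-bla cells exposed 16 h at 37 C to compounds with rat liver microsomes and NADPH, each 0.5 mg/mL final.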

[9] = p53 small molecule agonists, cell-based qHTS assay: qHTS cell viability counter screen (AID 1963581); also: nearly all actives have a fitted effect of over 45% in size
How it was run: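 ATP content measured by luminescence in HCT-116 p53RE-bla cells treated 16 h at 37 C, same wells as the reporter screen.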

[10] = target: 5-hydroxytryptamine receptor 2A (Homo sapiens) (UniProt P28223); assay: 5-hydroxytryptamine receptor 2A (HTR2A) small molecule antagonists, cell-based qHTS assay (AID 1963586); also: nearly all actives have a fitted effect of over 45% in size
How it was run: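 CHO cells stably expressing human HTR2A were plated for 18 h at 37 C, then loaded with calcium dye for 1 h. Compounds were preincubated 5 min at room temperature before DOI (4 nM solution) was added. Kinetic fluorescence was read for 3 min.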

[11] = target: 5-hydroxytryptamine receptor 2A (Homo sapiens) (UniProt P28223); assay: 5-hydroxytryptamine receptor 2A (HTR2A) small molecule agonists, cell-based qHTS assay (AID 1963587); also: nearly all actives have a fitted effect of over 30% in size
How it was run: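 CHO cells stably expressing human HTR2A, plated 18 h, loaded with calcium dye 1 h at 37 C. Agonist mode: compounds added and intracellular calcium fluorescence recorded kinetically for 2 min at 1 sec intervals.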

[12] = target: Muscarinic acetylcholine receptor M1 (Homo sapiens) (UniProt P11229); assay: Cholinergic receptor muscarinic 1 (CHRM1) small molecule antagonists, cell-based qHTS assay (AID 1963588); also: nearly all actives have a fitted effect of over 40% in size; also: potency is read from the fitted curve at half-maximal effect
How it was run: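 Compounds were tested at 15 concentrations in three independent runs. Dye-loaded CHRM1-CHO cells were exposed 5 min at room temperature before stimulation by acetylcholine added at 50nM. Intracellular calcium was read kinetically on FDSS for 3 min.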

[13] = target: Muscarinic acetylcholine receptor M1 (Homo sapiens) (UniProt P11229); assay: Cholinergic receptor muscarinic 1 (CHRM1) small molecule agonists, cell-based qHTS assay (AID 1963589); also: nearly all actives have a fitted effect of over 35% in size
How it was run: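 Homogeneous fluorescence calcium flux, agonist mode. Human M1-expressing CHO cells; compound dosed at 15 concentrations, three independent runs; signal sampled every 1 sec.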

[14] = cAMP Responsive Elements (CRE) small molecule agonists, cell-based qHTS assay (AID 1963590)
How it was run: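 HEK 293T cells stably bearing CRE-bla were plated at 2,000 cells per well and rested 18 h. Compounds, positive controls or DMSO were added for 3 h at 37 C. LiveBLAzer B/G substrate was then loaded for 2 h at room temperature.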

[15] = cAMP Responsive Elements (CRE) small molecule antagonists, cell-based qHTS assay (AID 1963591; active = well fitted inhibition curve with a large enough effect in the signal ratio in the repeat runs, not every such curve was filed as active; the % refers to the signal ratio)
How it was run: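 First, CRE-bla HEK293T cells settled 18 h at 37 C. Next, compound and 0.25 uM final NKH477 were applied for 3 h. Last, LiveBLAzer B/G substrate was loaded for 2 h at room temperature.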

[16] = target: Beta-2 adrenergic receptor (Homo sapiens) (UniProt P07550); assay: Adrenergic beta2 receptor (ADRB2) small molecule antagonists, cell-based qHTS assay (AID 1963592); also: series mostly up to about 92 µM; nearly all actives have a fitted effect of over 50% in size
How it was run: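 Assay format: CHO-ADRB2 cells, 18-20hr seeding at 37C/5% CO2, then compound plus 1nM isoproterenol agonist mix for 0.5hr RT. Homogeneous time-resolved fluorescence cAMP detection after 1hr, expressed as 665/615 nm ratio.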

[17] = target: Beta-2 adrenergic receptor (Homo sapiens) (UniProt P07550); assay: Adrenergic beta2 receptor (ADRB2) small molecule agonists, cell-based qHTS assay (AID 1963593); also: potency is read from the fitted curve at half-maximal effect;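 as to activation: CHO cells stably overexpressing human ADRB2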
How it was run: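 CHO cells stably over-expressing ADRB2 were plated overnight at 37C, then dosed with compounds plus a stimulation mix containing 100uM IBMX and 25uM Ro-20-1724 for 0.5hr at room temperature. cAMP was measured by HTRF competition, 1hr.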

[18] = target: D(2) dopamine receptor (Homo sapiens) (UniProt P14416); assay: Dopamine D2 receptor (DRD2) small molecule agonists, cell-based qHTS assay (AID 1963594); also: nearly all actives have a fitted effect of over 35% in size
How it was run: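 HEK293 cells stably expressing human DRD2, pre-treated with PDE inhibitor Ro20-1724 (0.1 mM final) and compound 10 min at room temperature, then stimulated with NKH477 (200nM […]) for 30 min. cAMP read by HTRF (665/620 nm).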

[19] = target: D(2) dopamine receptor (Homo sapiens) (UniProt P14416); assay: Dopamine D2 receptor (DRD2) small molecule antagonists, cell-based qHTS assay (AID 1963595; active = well fitted inhibition curve with a large enough effect in the signal ratio in the repeat runs, with a control signal flat; the % refers to the signal ratio)
How it was run: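 Human DRD2 antagonist qHTS measuring cAMP by HTRF. The cells are exposed to compound for 10 min, then to NKH477 (200 nM) and quinpirole (12 nM) for 30 min at RT, with Ro20-1724 (0.1 mM) present throughout.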

[20] = p53 small molecule agonists, cell-based qHTS assay (AID 1963582; active = well fitted activation curve with a large enough effect in the signal ratio in the repeat runs, not every such curve was filed as active; the % refers to the signal ratio)
How it was run: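 16 h compound exposure (37 C) of p53 response element–bla cells, preceded by 5 h recovery at 37 C/5% CO2; read-out via LiveBLAzer B/G FRET substrate, 2 h RT, fluorescence intensity.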

Sequence of 5-hydroxytryptamine receptor 2A (Homo sapiens) (P28223 whole entry, looked up): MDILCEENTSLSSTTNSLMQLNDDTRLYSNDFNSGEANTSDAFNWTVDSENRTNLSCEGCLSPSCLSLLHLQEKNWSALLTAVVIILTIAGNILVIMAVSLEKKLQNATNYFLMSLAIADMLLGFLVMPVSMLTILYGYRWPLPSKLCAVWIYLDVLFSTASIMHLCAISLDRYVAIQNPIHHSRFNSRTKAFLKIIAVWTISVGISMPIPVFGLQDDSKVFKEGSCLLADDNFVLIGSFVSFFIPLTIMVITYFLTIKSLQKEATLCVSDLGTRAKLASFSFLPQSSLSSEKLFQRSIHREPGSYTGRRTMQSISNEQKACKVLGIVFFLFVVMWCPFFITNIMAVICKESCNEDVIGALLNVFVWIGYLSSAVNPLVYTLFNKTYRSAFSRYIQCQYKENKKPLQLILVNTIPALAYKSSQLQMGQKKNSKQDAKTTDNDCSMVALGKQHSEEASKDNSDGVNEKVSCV
Sequence of D(2) dopamine receptor (Homo sapiens) (P14416 whole entry, looked up): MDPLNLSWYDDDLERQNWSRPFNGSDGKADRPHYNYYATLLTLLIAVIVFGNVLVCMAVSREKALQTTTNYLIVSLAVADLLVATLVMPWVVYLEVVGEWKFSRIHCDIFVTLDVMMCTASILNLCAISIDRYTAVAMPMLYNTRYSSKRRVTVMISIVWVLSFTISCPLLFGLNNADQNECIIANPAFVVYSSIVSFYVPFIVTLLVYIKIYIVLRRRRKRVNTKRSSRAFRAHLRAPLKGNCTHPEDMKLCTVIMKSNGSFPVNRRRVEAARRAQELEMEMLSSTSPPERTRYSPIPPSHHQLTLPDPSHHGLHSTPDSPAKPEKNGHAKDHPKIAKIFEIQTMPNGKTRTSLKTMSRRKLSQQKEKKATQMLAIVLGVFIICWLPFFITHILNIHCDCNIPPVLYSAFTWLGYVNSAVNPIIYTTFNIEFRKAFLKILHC
Sequence of Beta-2 adrenergic receptor (Homo sapiens) (P07550 whole entry, looked up): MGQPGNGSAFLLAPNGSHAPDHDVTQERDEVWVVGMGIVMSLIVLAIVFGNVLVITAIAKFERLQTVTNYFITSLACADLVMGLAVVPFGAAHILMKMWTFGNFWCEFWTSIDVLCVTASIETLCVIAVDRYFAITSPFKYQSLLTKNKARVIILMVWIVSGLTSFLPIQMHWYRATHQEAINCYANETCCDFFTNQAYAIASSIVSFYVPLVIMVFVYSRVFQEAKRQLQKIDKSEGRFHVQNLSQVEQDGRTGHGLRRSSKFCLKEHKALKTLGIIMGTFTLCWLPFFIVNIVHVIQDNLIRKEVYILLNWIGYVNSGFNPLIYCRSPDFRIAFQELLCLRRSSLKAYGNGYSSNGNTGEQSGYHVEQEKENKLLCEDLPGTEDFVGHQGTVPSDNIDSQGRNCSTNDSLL
Sequence of Gonadotropin-releasing hormone receptor (Homo sapiens) (P30968 whole entry, looked up): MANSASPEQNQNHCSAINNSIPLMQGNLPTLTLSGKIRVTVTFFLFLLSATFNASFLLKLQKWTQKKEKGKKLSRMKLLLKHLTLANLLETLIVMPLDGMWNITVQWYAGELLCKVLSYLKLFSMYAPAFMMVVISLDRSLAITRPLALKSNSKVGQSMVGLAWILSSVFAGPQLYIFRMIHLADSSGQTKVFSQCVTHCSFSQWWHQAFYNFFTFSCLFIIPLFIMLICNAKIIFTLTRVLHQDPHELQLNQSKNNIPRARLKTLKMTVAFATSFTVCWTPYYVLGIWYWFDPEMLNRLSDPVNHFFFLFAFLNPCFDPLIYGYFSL
Sequence of Muscarinic acetylcholine receptor M1 (Homo sapiens) (P11229 whole entry, looked up): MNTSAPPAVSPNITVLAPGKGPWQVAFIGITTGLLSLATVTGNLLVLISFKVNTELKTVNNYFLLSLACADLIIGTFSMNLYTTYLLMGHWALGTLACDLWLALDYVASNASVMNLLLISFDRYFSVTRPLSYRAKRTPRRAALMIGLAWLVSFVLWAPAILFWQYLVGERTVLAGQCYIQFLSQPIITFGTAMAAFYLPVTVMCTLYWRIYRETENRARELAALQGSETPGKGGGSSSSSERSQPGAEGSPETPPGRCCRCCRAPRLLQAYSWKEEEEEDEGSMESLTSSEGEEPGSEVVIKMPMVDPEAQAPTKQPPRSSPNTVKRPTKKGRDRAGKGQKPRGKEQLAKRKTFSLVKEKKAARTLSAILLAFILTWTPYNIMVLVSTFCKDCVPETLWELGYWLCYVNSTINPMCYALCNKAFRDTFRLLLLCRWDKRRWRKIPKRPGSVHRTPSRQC

SMILES | Potency [1] | Potency [2] | Potency [3] | outcome [4] | Potency [5] | Potency [6] | Potency [7] | Potency [8] | Potency [9] | Potency [10] | Potency [11] | Potency [12] | Potency [13] | Potency [14] | Potency [15] | Potency [16] | Potency [17] | Potency [18] | Potency [19] | Potency [20]
N=C(N)c1ccc(OCCCOc2ccc(C(=N)N)cc2)cc1 | inactive | inactive | inactive | inactive | inactive | inactive | inactive | inactive | inactive | inactive | inactive | inactive | inactive | inactive | inactive | inactive | inactive | inactive | inactive | 
NS(=O)(=O)c1cc(C2(O)NC(=O)c3ccccc32)ccc1Cl (centres undefined) | inactive | inactive | inactive | inactive | inactive | inactive | inactive | inactive | inactive |  |  |  |  | inactive | inactive | inactive | inactive | inactive | inactive | inactive
c1ccc(CN(CC2=NCCN2)c2ccccc2)cc1 | inactive | inactive | inactive | inactive | inactive | inactive | inactive | inactive | inactive |  | inactive | inactive |  | inactive | inactive | inactive |  | inactive | inactive | inactive
O=C(O)/C=C/c1ccc(/C=C/C(=O)O)cc1 | inactive | inactive | inactive | inactive | inactive | inactive | inactive | inactive | inactive | inactive | inactive | inactive | inactive | inactive | inactive | inactive |  | inactive | inactive | 
CCCCCCOC(=O)CCCCC | inactive | inactive | inactive | inactive | inactive | inactive | inactive | inactive | inactive | inactive | inactive |  | inactive | inactive | inactive | inactive |  | inactive | inactive | inactive
CCCCOc1ccc(C(=O)CCN2CCCCC2)cc1 | inactive | inactive | inactive | inactive | inactive | inactive | inactive | inactive | inactive |  | inactive | 10.3 µM (active) | inactive | inactive | inactive |  | 13.3 µM (active) | inactive | inactive | inactive
CS(=O)(=O)c1ccc(-c2cn3ccccc3n2)cc1 | inactive | 33.5 µM (active) | inactive | inactive | inactive | inactive | 17.8 µM (active) | inactive | inactive | inactive | inactive | inactive | inactive | inactive | inactive | inactive |  | inactive | inactive | 
CCC(=O)OC(=O)CC | inactive | 27.1 µM (active) | inactive | inactive | inactive | inactive | inactive | inactive | inactive |  | inactive | inactive | inactive | inactive |  | inactive |  | inactive | inactive | inactive
CCCCCC[C@@H](O)C/C=C\CCCCCCCC(=O)OCC(O)CO (some centres undefined) | inactive | inactive | inactive | inactive | inactive | inactive | inactive | inactive | inactive | inactive | inactive |  | inactive |  |  | inactive |  | inactive |  | inactive
OCc1ccccn1 | inactive | inactive | inactive | inactive | inactive | inactive |  | inactive | inactive | inactive | inactive | inactive | inactive | inactive | inactive | inactive |  | inactive | inactive | inactive
CCCCc1nc(Cl)c(CO)n1Cc1ccc(-c2ccccc2-c2nn[nH]n2)cc1 | inactive | inactive | inactive | inactive | inactive | inactive | inactive |  |  |  |  |  |  | inactive |  |  |  | inactive | inactive | inactive
CC/C=C\CCOC(C)=O | inactive | inactive | inactive | inactive | inactive | inactive | inactive |  | inactive | inactive | inactive | inactive | inactive | inactive | inactive |  |  | inactive | inactive | inactive
Cc1cc2c(cc1S(N)(=O)=O)S(=O)(=O)CCC2 | inactive | inactive | inactive | inactive | inactive | inactive | inactive | inactive | inactive |  | inactive | inactive | inactive | inactive | inactive | inactive |  | inactive | inactive | 
CC(CN(C)C)C(C)(O)Cc1ccc(Cl)cc1 (centres undefined) | inactive | inactive | inactive | inactive | inactive | inactive |  | inactive | inactive |  |  | inactive | inactive |  | inactive | inactive |  | inactive | inactive | inactive

Reference: PubChem BioAssay (Tox21)
